Hits are enriched below; roughly 3.4% of the tested compounds scored in any of these assays.
MITF primary: human MITF inhibition, primary screen | 650,000 tested, 0.91% active | AID 1259374 | inhibition, % at 2.6 µM | AlphaScreen MITF homodimerization, bead proximity signal; in the data active = inhibition above about 50%;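 note: 0% = vehicle wells with protein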
TEAD-YAP block: TEAD-YAP interaction inhibition. HEK-TIYL cells, TEAD-Gal4/YAP UAS-luciferase luminescence. inhibition, % at 9.12 µM. 640,000 tested, 1.4% active. AID 1259422; in the data active = inhibition above about 32%;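 note: 0% = median of test compound wells and 100% = reference inhibitor wells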
FBW7 act: activators of human E3 ligase FBW7. normalized activity (activation), % at 26.1 µM. AlphaScreen FBW7–phospho-cyclin E peptide binding, activator screen. 650,000 tested, 0.13% active. Q969H0; in the data active = normalized activity above about 1.9%;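 note: purified mutant Fbw7 with reduced substrate affinity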
GPR151 ag: activates the human receptor GPR151. Q8TDV0. PathHunter beta-arrestin GPR151 cells, luminescence. activation, % at 11.2 µM. 650,000 tested, 1% active; in the data active = activation above about 4.9%;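 note: 0% = median of compound wells and 100% = cells with positive control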
Target sequence (Q8TDV0 whole entry, looked up): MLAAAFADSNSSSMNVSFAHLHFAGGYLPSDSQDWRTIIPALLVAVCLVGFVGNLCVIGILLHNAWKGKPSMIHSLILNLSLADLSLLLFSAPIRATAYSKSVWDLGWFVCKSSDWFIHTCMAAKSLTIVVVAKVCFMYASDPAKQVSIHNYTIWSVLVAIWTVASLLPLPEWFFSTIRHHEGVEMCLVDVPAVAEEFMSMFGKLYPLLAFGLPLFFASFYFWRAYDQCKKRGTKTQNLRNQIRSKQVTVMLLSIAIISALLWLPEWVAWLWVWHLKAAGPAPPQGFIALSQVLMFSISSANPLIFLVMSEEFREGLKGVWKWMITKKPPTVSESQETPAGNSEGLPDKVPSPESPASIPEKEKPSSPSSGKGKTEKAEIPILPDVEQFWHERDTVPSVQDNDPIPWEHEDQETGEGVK
MITF inh conf: human MITF inhibition, confirmation; shares compounds with MITF primary; AlphaScreen MITF homodimerization, biotin/His-MITF beads; inhibition, % at 2.6 µM; 4,700 tested, 16% active; AID 1259372;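 active = inhibition above a cutoff derived from the DMSO control wells, cut at about 28% in these data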;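 note: 0% = MITF dimer wells with DMSO only; inhibitors lower the bead chemiluminescence by keeping MITF from dimerizing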
AS interf DR: AlphaScreen optical interference, dose response counter-screen; AlphaScreen optical interference counterscreen, cell-free; AID 1259373; 480 tested, 6% active; shares compounds with MITF primary; IC50, µM; call rule not given here
AlphaScreen intf2: AlphaScreen optical interference, counter-screen; LysRS AlphaScreen counterscreen, signal interference, triplicate; 4,700 tested, 7.6% active; AID 1259376; inhibition, % at 2.6 µM; shares compounds with MITF primary;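 active = inhibition above a cutoff derived from the DMSO control wells, cut at about 30% in these data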
The depositor's hits bear a star; . = no result shown; ! = not confirmed by another sample.

SMILES	MITF primary	TEAD-YAP block	FBW7 act	GPR151 ag	MITF inh conf	AlphaScreen intf2	others
COc1cc(OC)cc(-c2ncc3ccccn23)c1	67*	0	-1	0	2	15
O=C1NC(=O)C(Cc2cc(Cl)c3cccnc3c2O)C(=O)N1	58*	3	0	1	82*	85*
O=C1OC(c2ccc(Cl)cc2Cl)=N/C1=C\c1ccc([N+](=O)[O-])o1	56*	-1	0	0	51*	2	AS interf DR=>6.1
Cc1cc(N)ccc1NC(=O)CN1CCCC1	67*	5	0	0	6	18
COc1ccc(C(=O)N2CCN(C3CCC(c4ccccc4)CC3)CC2)cc1 (configuration not stated)	56*	3	0	-1	14	16
CCOc1ccc(N(C(=O)Cc2cccc(C)c2)C2C=CS(=O)(=O)C2)cc1 (configuration not stated)	15	12	0	3	.	.
Oc1ccc(CNc2ccccc2Cl)c2cccnc12	68*	16	-2	0	51*	92*
CN(C(=O)N1CCC(C(=O)NC(c2ccccn2)c2cccs2)CC1)c1ccccc1 (configuration not stated)	22	8	0	0	.	.
COc1cc(C2C3=C(CC(C)(C)CC3=O)Nc3ccccc3N2C(=O)c2ccccc2)ccc1OCc1ccccc1 (configuration not stated)	11	8	0	0	.	.
O=C1OC(c2ccccc2)=N/C1=C/c1cc2ccccc2nc1N1CCOCC1	56*	2	0	-1	6	13
CCn1c(=O)cc(OCC(=O)N(C)c2cccc(C(F)(F)F)c2)c2ccccc21	8	4	0	1	.	.
COc1ccc(C2C(C#N)=C(N)Oc3n[nH]c(-c4cccc([N+](=O)[O-])c4)c32)cc1OC (configuration not stated)	7	-5	0	-2	.	.
O=c1c([N+](=O)[O-])c(NCCc2ccccc2)c2ccccc2n1-c1ccccc1	-4	0	0	2	.	.
CCc1nc2sc(C(c3ccc(OC)c(OC)c3)N3CCCCC3)c(O)n2n1 (configuration not stated)	-13	-2	0	0	.	.
Cc1ccc(-c2nnn(CC(=O)N(CC(=O)NC(C)(C)C)c3cccc(F)c3)n2)o1	19	-1	0	2	.	.
O=C(Cn1c(-c2ccccc2)noc1=O)Nc1ccc(N2CCCCCC2)cc1	54*	13	-1	1	15	17
Cc1nc(NC(=O)CSc2ncc(-c3ccc(F)cc3)[nH]2)sc1C	14	-5	1	-1	.	.
O=C1C2CC=CCC2C(=O)N1CC(=O)N(Cc1ccccc1)C1CCS(=O)(=O)C1 (configuration not stated)	15	6	0	-1	.	.
O=C(NCC1CCCN(CCCn2cccn2)C1)C1(c2ccc(Cl)cc2)CC1 (configuration not stated)	1	11	0	2	.	.
N#CCCN1CCN(S(=O)(=O)c2ccccc2Br)CC1	78*	4	0	1	-7	6
O=C(C1CCN(Cc2ccc(F)cc2)CC1)N1CCN(Cc2ccccc2)CC1	62*	2	0	1	7	14
O=S(=O)(c1cccc(S(=O)(=O)N2CCN(Cc3ccccc3)CC2)c1)N1CCCC1	53*	7	0	1	9	14
Cc1ccc(CN[C@H]2C[C@H]3C(=O)N[C@@H](CC(C)C)C(=O)N3C2)cc1F	-1	1	0	1	.	.
Cc1nccn1Cc1ccc(O)c2ncccc12	82*	10	-2	0	103*	101*
CC1CCCC(N2CCN(Cc3cccc(F)c3)CC2)C1 (configuration not stated)	69*	-1	0	-1	-3	-7
SMILES	MITF primary	TEAD-YAP block	FBW7 act	GPR151 ag	MITF inh conf	AlphaScreen intf2	others
CC(=O)Nc1c2c(nn1-c1nc3ccccc3s1)CCC2	10	-10	1	0	.	.
COCCN1COc2c(cc(Cl)c3cccnc23)C1	66*	-5	-1	-1	48*	92*
O=C(O)c1cc(N2C(=O)c3cccc([N+](=O)[O-])c3C2=O)ccc1O	-2	7	0	0	.	.
COc1ccc(OC)c(-c2cc(Cl)c3c(c2)CC(CNC(=O)[C@@H]2CCC(=O)N2)O3)c1 (some centres not stated)	1	3	0	0	.	.
CCOC(=O)CCCCC(=O)c1[nH]c(=O)n(C)c1C	106*	0	-2	1	95*	80*
O=C(Nc1ccc(N2CCOCC2)cc1)c1ccc2nc(Nc3ccc(N4CCOCC4)cc3)sc2c1	5	-4	0	0	.	.
COc1cc(CN2CCN(Cc3ccc4ccccc4c3)CC2)cc(OC)c1OC	60*	0	0	2	14	23
Cc1ccc(C(=O)CC23CC4CC(CC(C4)C2)C3)s1	7	8	0	0	.	.
Cc1cc(Cl)c(OCCCN2CCN(C)CC2)c(Br)c1	65*	-6	0	0	-4	-6
CCC(=O)c1ccc(C(C)C)cc1NN1c2cc(C(C)C)ccc2C(=O)C1(C)OC (configuration not stated)	-14	5	0	1	.	.
Cc1ccc2c(c1C)C(C)(C)C1(C=Nc3c(ccc4ncccc34)O1)N2C (configuration not stated)	57*	3	0	2	52*	52*
COc1ccc2c(c1)CC(C(=O)Nc1ccc(-c3cn[nH]c3C)cc1OCCN1CCCC1)CO2 (configuration not stated)	-5	-3	0	0	.	.
CCN(CC)CCCNc1c(CCC(C)C)c(C)c(C#N)c2nc3ccccc3n12	-3	2	0	0	.	.
Cn1nccc1C(=O)N1CCC[C@@H]2CN(Cc3cc4ccccc4s3)CC[C@@H]21	-22	-3	0	0	.	.
O=S(=O)(NCc1ccsc1)c1ccc(F)c(Cl)c1	62*	6	0	-1	-8	0
CCC(C)OC(=O)C1=C(C)NC2=C(C(=O)CC(c3ccccc3)C2)C1c1cc(OC)c(OC)cc1Br (configuration not stated)	63*	0	0	0	14	17
O=C1C=C(c2ccccc2)CC(c2cccs2)C1n1nnc([N+](=O)[O-])n1 (configuration not stated)	20	11	0	-1	.	.
O=C(CN(c1ccc(Cl)c(C(F)(F)F)c1)S(=O)(=O)c1ccccc1)NCc1cccnc1	51*	5	0	0	-4	-6
CSc1ccc(CC(=O)N2CCOc3ccc(CN4CCOCC4)cc3C2)cc1	1	-9	0	0	.	.
COc1ccc(OC)c(CN2CCN(Cc3cccc(F)c3)CC2)c1	75*	-3	0	0	3	20
O=C(Nc1ccc(NC(=O)c2cccs2)cc1)c1ccco1	76*	-47	0	-3	-3	-4
COCCNC(=O)COC(=O)c1cc(-c2ccco2)nc2ccccc12	72*	2	0	1	69*	-9	AS interf DR=>6.6

Compound activity: PubChem, The Scripps Research Institute Molecular Screening Center
